In PubChem BioAssay AID687042 (Broad Institute, 2013):
Active and inactive are the calls of the source.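 How the source made its calls: active means absorbance drop of 50% or more relative to neutral controls, with potency under twice the top valid dose; inactive means the rest, including effects in the opposite direction.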

Target: Protein disulfide-isomerase A6 (Homo sapiens) (UniProt Q15084)
Assay: ERp5 insulin-reduction activity inhibitors – biochemical, insulin aggregation, absorbance, dry powder, set 2, selectivity assay for PDI inhibitor project, dose response (AID 687042)
Settings: absorbance 650 nm; series mostly up to 35 µM; activity, negative = inhibition: at the top concentration

Protein disulfide-isomerase A6 (Homo sapiens), sequence (Q15084 whole entry, looked up): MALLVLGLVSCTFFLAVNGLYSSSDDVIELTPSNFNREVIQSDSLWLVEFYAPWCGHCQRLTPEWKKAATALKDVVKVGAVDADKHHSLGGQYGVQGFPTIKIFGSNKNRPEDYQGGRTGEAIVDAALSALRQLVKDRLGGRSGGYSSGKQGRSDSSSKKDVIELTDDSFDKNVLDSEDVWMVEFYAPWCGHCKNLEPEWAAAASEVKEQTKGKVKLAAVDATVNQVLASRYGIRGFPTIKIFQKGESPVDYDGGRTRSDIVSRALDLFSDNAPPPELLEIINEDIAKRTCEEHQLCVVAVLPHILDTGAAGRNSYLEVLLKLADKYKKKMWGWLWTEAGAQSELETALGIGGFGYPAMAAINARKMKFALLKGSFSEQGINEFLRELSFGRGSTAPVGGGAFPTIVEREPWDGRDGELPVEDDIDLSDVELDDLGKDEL

activity, negative = inhibition, inactive:
CCOC(=O)C1(CCOc2ccccc2)CCN(C(=O)OC(C)(C)C)CC1 -7%
CCOC(=O)c1c(CN2CCN(CCO)CC2)n(-c2ccccc2)c2cc(Br)c(O)cc12 30.7%
CCOC(=O)C1(CCOc2ccccc2)CCN(Cc2cccc(Cl)c2)CC1 6.28%
CCNC(=O)C1(CCOc2ccccc2)CCN(Cc2ccc(O)c(Cl)c2)CC1 -0.667%
CCOC(=O)C1(CCOc2ccccc2)CCN(C(=O)c2ccc(O)c(Cl)c2)CC1 7.26%
C=CCOc1ccc(CN2CCC(CCOc3ccccc3)(C(=O)NCC)CC2)cc1Cl -0.683%
C=CCOc1ccc(CN2CCC(CCOc3ccccc3)(C(=O)N(C)CC)CC2)cc1Cl 9.33%
C/C1=C\[C@@H](O)C(C)(C)CCCC2(C)OC2C[C@@H]1OC(=O)c1ccc(O)cc1 (stereo partly specified) 3.86%
CC(C)OC(=O)C1(CCOc2ccccc2)CCN(Cc2ccc(O)c(Cl)c2)CC1 2.23%
CCOC(=O)C1(CCOc2ccccc2)CCN(Cc2ccc(O)cc2)CC1 -6.52%
CCOC(=O)C1(CCOc2ccccc2)CCN(Cc2ccc(OC)cc2)CC1 -4.92%
C=CCOc1ccc(CN2CCC(CCOc3ccccc3)(C(=O)N3CCCC3)CC2)cc1Cl 12.4%
O=C(NC1CCCC1)C1(CCOc2ccccc2)CCN(Cc2ccc(O)c(Cl)c2)CC1 2.7%
C=CCOc1ccc(CN2CCC(CCOc3ccccc3)(C(=O)OCC)CC2)cc1Cl 2.71%
C=CCOc1ccc(CN2CCC(CCOc3ccccc3)(C(=O)NC3CCCC3)CC2)cc1Cl 6.26%

outcome, inactive:
CCOC(=O)C1(CCOc2ccccc2)CCN(Cc2ccc(O)c(Cl)c2)CC1
